# Positions count from the first letter of the chain named.
# How the values were obtained:
# Assay in all cases: PBM; 200 nM protein, PBS
# Details in all cases: dsDNA, one strand shown
# HOXB4 [1] = biological target: HOXB4 (Homo sapiens, UniProt P17483 148-234)
# VENTX [2] = biological target: T1, VENTX (Homo sapiens, UniProt O95231 78-163, R121Q)
# T1 sequence: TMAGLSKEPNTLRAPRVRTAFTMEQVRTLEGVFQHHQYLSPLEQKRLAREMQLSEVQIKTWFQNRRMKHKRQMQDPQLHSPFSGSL
# HOXB9 [3] = biological target: HOXB9 (Homo sapiens, UniProt P17482 171-250, T197M)
# HOXA4 [4] = biological target: HOXA4 (Homo sapiens, UniProt Q00056 201-287, W262R)
# HOXC9 [5] = biological target: HOXC9 (Homo sapiens, UniProt P31274 178-260, K195R)
# VENTX [6] = biological target: T2, VENTX (Homo sapiens, UniProt O95231 78-163)
# T2 sequence: T1 sequence with Q44R
# HOXA7 [7] = biological target: HOXA7 (Homo sapiens, UniProt P31268 116-202)
# HOXC10 [8] = biological target: HOXC10 (Homo sapiens, UniProt Q9NYD6 254-340)
# PAX4 = biological target: T3, PAX4 (Homo sapiens, UniProt O43316 9-242, R200K)
# T3 sequence: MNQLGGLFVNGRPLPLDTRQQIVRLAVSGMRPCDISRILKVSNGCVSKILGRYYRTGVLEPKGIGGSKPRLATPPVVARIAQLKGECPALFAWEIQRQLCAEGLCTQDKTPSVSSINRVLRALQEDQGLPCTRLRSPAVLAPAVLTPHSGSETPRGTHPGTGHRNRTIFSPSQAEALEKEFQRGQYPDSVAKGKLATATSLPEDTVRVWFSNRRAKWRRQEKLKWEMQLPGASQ
# VENTX [9] = biological target: T4, VENTX (Homo sapiens, UniProt O95231 78-163, Y115F)
# T4 sequence: T1 sequence with Y38F, Q44R
# HOXB6 [10] = biological target: HOXB6 (Homo sapiens, UniProt P17509 132-218, K202E)
# HOXA2 [11] = biological target: HOXA2 (Homo sapiens, UniProt O43364 129-215, R185T)
# HOXA4 [12] = biological target: HOXA4 (Homo sapiens, UniProt Q00056 201-287, R217L)
# HOXB9 [13] = biological target: HOXB9 (Homo sapiens, UniProt P17482 171-250)
# HOXB4 [14] = biological target: HOXB4 (Homo sapiens, UniProt P17483 148-234, V174I)
# HOXC9 [15] = biological target: HOXC9 (Homo sapiens, UniProt P31274 178-260)
# HOXC9 [16] = biological target: HOXC9 (Homo sapiens, UniProt P31274 178-260, R193K)
# HOXA2 [17] = biological target: HOXA2 (Homo sapiens, UniProt O43364 129-215, R185K)
# HOXA4 [18] = biological target: HOXA4 (Homo sapiens, UniProt Q00056 201-287)
# HOXC10 [19] = biological target: HOXC10 (Homo sapiens, UniProt Q9NYD6 254-340, K271E)
# VAX1 [20] = biological target: VAX1 (Homo sapiens, UniProt Q5SQQ9 86-172)
# HOXD13 = HOXD13 (Homo sapiens, UniProt P35453 263-343, T313A)
# HOXB9 [21] = biological target: HOXB9 (Homo sapiens, UniProt P17482 171-250, R186Q)
# HOXC9 [22] = biological target: HOXC9 (Homo sapiens, UniProt P31274 178-260, R222W)
# VAX1 [23] = biological target: VAX1 (Homo sapiens, UniProt Q5SQQ9 86-172, T142I)
# HOXA2 [24] = biological target: HOXA2 (Homo sapiens, UniProt O43364 129-215, Y150S)
# HOXA7 [25] = biological target: HOXA7 (Homo sapiens, UniProt P31268 116-202, W177C)
# HOXA4 [26] = biological target: HOXA4 (Homo sapiens, UniProt Q00056 201-287, W262F)
# HOXA2 [27] = biological target: HOXA2 (Homo sapiens, UniProt O43364 129-215)
# VAX1 [28] = biological target: VAX1 (Homo sapiens, UniProt Q5SQQ9 86-172, K157R)
# HOXB6 [29] = biological target: HOXB6 (Homo sapiens, UniProt P17509 132-218)
# HESX1 [30] = biological target: HESX1 (Homo sapiens, UniProt Q9UBX0 95-180, R165K)
# HESX1 [31] = biological target: HESX1 (Homo sapiens, UniProt Q9UBX0 95-180)
# HESX1 [32] = biological target: HESX1 (Homo sapiens, UniProt Q9UBX0 95-180, P111T)
# HESX1 [33] = biological target: HESX1 (Homo sapiens, UniProt Q9UBX0 95-180, F115L)
# Chain of HESX1 (Homo sapiens, UniProt Q9UBX0 95-180, F115L) (Q9UBX0 95-180 F115L): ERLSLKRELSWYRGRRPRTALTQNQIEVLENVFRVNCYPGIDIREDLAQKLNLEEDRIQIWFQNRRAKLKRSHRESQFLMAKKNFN
# Chain of HOXA2 (Homo sapiens, UniProt O43364 129-215) (O43364 129-215): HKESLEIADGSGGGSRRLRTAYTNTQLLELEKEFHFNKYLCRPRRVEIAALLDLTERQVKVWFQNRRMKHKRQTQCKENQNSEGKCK
# Chain of HOXB9 (Homo sapiens, UniProt P17482 171-250, T197M) (P17482 171-250 T197M): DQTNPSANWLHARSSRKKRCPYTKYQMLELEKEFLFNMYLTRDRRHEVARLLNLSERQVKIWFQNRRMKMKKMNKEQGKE
# Chain of HOXA4 (Homo sapiens, UniProt Q00056 201-287, W262R) (Q00056 201-287 W262R): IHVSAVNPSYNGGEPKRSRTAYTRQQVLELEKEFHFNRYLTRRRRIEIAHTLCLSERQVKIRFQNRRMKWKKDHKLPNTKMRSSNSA
# Chain of HOXC10 (Homo sapiens, UniProt Q9NYD6 254-340, K271E) (Q9NYD6 254-340 K271E): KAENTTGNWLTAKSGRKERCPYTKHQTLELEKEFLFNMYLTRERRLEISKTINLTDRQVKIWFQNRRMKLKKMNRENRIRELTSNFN
# Chain of HOXD13 (P35453 263-343 T313A): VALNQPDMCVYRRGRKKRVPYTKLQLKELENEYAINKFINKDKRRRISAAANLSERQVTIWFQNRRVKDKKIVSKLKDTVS
# Chain of HOXC9 (Homo sapiens, UniProt P31274 178-260, R222W) (P31274 178-260 R222W): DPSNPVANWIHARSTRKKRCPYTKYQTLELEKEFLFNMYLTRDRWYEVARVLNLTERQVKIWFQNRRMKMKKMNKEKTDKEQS
# Chain of HESX1 (Homo sapiens, UniProt Q9UBX0 95-180, P111T) (Q9UBX0 95-180 P111T): as the sequence (Q9UBX0 95-180 F115L) above, with P17T, L21F counted along it
# Chain of HOXA2 (Homo sapiens, UniProt O43364 129-215, R185T) (O43364 129-215 R185T): as the sequence (O43364 129-215) above, with R57T counted along it
# Chain of HOXC9 (Homo sapiens, UniProt P31274 178-260) (P31274 178-260): as the sequence (P31274 178-260 R222W) above, with W45R counted along it
# Chain of VAX1 (Homo sapiens, UniProt Q5SQQ9 86-172, T142I) (Q5SQQ9 86-172 T142I): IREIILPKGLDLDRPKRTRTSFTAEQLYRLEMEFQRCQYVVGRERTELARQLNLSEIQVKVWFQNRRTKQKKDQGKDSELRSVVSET
# Chain of HOXA4 (Homo sapiens, UniProt Q00056 201-287, W262F) (Q00056 201-287 W262F): as the sequence (Q00056 201-287 W262R) above, with R62F counted along it
# Chain of HESX1 (Homo sapiens, UniProt Q9UBX0 95-180, R165K) (Q9UBX0 95-180 R165K): as the sequence (Q9UBX0 95-180 F115L) above, with L21F, R71K counted along it
# Chain of HOXA2 (Homo sapiens, UniProt O43364 129-215, Y150S) (O43364 129-215 Y150S): as the sequence (O43364 129-215) above, with Y22S counted along it
# Chain of HOXA2 (Homo sapiens, UniProt O43364 129-215, R185K) (O43364 129-215 R185K): as the sequence (O43364 129-215) above, with R57K counted along it
# Chain of HOXB6 (Homo sapiens, UniProt P17509 132-218) (P17509 132-218): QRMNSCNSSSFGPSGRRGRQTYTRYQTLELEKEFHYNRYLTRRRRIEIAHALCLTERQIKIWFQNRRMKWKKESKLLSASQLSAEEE
# Chain of HOXA4 (Homo sapiens, UniProt Q00056 201-287, R217L) (Q00056 201-287 R217L): as the sequence (Q00056 201-287 W262R) above, with R17L, R62W counted along it
# Chain of HOXB4 (Homo sapiens, UniProt P17483 148-234, V174I) (P17483 148-234 V174I): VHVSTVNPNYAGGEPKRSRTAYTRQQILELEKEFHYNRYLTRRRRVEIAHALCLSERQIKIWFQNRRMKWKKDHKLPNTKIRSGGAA
# Chain of HOXC9 (Homo sapiens, UniProt P31274 178-260, R193K) (P31274 178-260 R193K): as the sequence (P31274 178-260 R222W) above, with R16K, W45R counted along it
# Chain of HOXA7 (Homo sapiens, UniProt P31268 116-202) (P31268 116-202): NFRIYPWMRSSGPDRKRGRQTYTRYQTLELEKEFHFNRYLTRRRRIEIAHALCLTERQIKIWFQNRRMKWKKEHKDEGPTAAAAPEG
# Chain of HOXB9 (Homo sapiens, UniProt P17482 171-250) (P17482 171-250): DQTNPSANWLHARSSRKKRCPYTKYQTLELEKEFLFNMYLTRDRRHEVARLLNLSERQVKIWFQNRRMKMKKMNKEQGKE
# Chain of HOXA4 (Homo sapiens, UniProt Q00056 201-287) (Q00056 201-287): as the sequence (Q00056 201-287 W262R) above, with R62W counted along it
# Chain of VAX1 (Homo sapiens, UniProt Q5SQQ9 86-172, K157R) (Q5SQQ9 86-172 K157R): as the sequence (Q5SQQ9 86-172 T142I) above, with I57T, K72R counted along it
# Chain of HOXC10 (Homo sapiens, UniProt Q9NYD6 254-340) (Q9NYD6 254-340): as the sequence (Q9NYD6 254-340 K271E) above, with E18K counted along it
# Chain of VAX1 (Homo sapiens, UniProt Q5SQQ9 86-172) (Q5SQQ9 86-172): as the sequence (Q5SQQ9 86-172 T142I) above, with I57T counted along it
# Chain of HOXA7 (Homo sapiens, UniProt P31268 116-202, W177C) (P31268 116-202 W177C): as the sequence (P31268 116-202) above, with W62C counted along it
# Chain of HOXC9 (Homo sapiens, UniProt P31274 178-260, K195R) (P31274 178-260 K195R): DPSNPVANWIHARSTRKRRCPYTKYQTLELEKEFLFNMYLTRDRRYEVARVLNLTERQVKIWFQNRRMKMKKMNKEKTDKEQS
# Chain of HESX1 (Homo sapiens, UniProt Q9UBX0 95-180) (Q9UBX0 95-180): as the sequence (Q9UBX0 95-180 F115L) above, with L21F counted along it
# Chain of HOXB6 (Homo sapiens, UniProt P17509 132-218, K202E) (P17509 132-218 K202E): as the sequence (P17509 132-218) above, with K71E counted along it
# Chain of HOXB4 (Homo sapiens, UniProt P17483 148-234) (P17483 148-234): as the sequence (P17483 148-234 V174I) above, with I27V counted along it
# Chain of HOXB9 (Homo sapiens, UniProt P17482 171-250, R186Q) (P17482 171-250 R186Q): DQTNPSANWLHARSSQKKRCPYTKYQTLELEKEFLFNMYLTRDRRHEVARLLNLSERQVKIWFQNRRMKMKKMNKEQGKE
sequence,measurement,setting,value
ATTAATGG,binding signal,HOXB4 [1],"13.4 upbm affinity estimate (log intensity, higher = more binding, comparable within an allelic series)"
same,binding signal,VENTX [2],"12.2 upbm affinity estimate (log intensity, higher = more binding, comparable within an allelic series)"
same,binding signal,HOXB9 [3],"10.3 upbm affinity estimate (log intensity, higher = more binding, comparable within an allelic series)"
same,binding signal,HOXA4 [4],"10.7 upbm affinity estimate (log intensity, higher = more binding, comparable within an allelic series)"
same,binding signal,HOXC9 [5],"12.9 upbm affinity estimate (log intensity, higher = more binding, comparable within an allelic series)"
same,binding signal,VENTX [6],"12.7 upbm affinity estimate (log intensity, higher = more binding, comparable within an allelic series)"
same,binding signal,HOXA7 [7],"12 upbm affinity estimate (log intensity, higher = more binding, comparable within an allelic series)"
same,binding signal,HOXC10 [8],"12.4 upbm affinity estimate (log intensity, higher = more binding, comparable within an allelic series)"
same,binding signal,PAX4,"11.7 upbm affinity estimate (log intensity, higher = more binding, comparable within an allelic series)"
same,binding signal,VENTX [9],"11.8 upbm affinity estimate (log intensity, higher = more binding, comparable within an allelic series)"
same,binding signal,HOXB6 [10],"10.2 upbm affinity estimate (log intensity, higher = more binding, comparable within an allelic series)"
same,binding signal,HOXA2 [11],"12.6 upbm affinity estimate (log intensity, higher = more binding, comparable within an allelic series)"
same,binding signal,HOXA4 [12],"12.2 upbm affinity estimate (log intensity, higher = more binding, comparable within an allelic series)"
same,binding signal,HOXB9 [13],"12.3 upbm affinity estimate (log intensity, higher = more binding, comparable within an allelic series)"
same,binding signal,HOXB4 [14],"14.1 upbm affinity estimate (log intensity, higher = more binding, comparable within an allelic series)"
same,binding signal,HOXC9 [15],"12.9 upbm affinity estimate (log intensity, higher = more binding, comparable within an allelic series)"
same,binding signal,HOXC9 [16],"12.9 upbm affinity estimate (log intensity, higher = more binding, comparable within an allelic series)"
same,binding signal,HOXA2 [17],"13.4 upbm affinity estimate (log intensity, higher = more binding, comparable within an allelic series)"
same,binding signal,HOXA4 [18],"13.9 upbm affinity estimate (log intensity, higher = more binding, comparable within an allelic series)"
same,binding signal,HOXC10 [19],"12.2 upbm affinity estimate (log intensity, higher = more binding, comparable within an allelic series)"
same,binding signal,VAX1 [20],"13 upbm affinity estimate (log intensity, higher = more binding, comparable within an allelic series)"
same,binding signal,HOXD13,"11.6 upbm affinity estimate (log intensity, higher = more binding, comparable within an allelic series)"
same,binding signal,HOXB9 [21],"12 upbm affinity estimate (log intensity, higher = more binding, comparable within an allelic series)"
same,binding signal,HOXC9 [22],"11.2 upbm affinity estimate (log intensity, higher = more binding, comparable within an allelic series)"
same,binding signal,VAX1 [23],"12.6 upbm affinity estimate (log intensity, higher = more binding, comparable within an allelic series)"
same,binding signal,HOXA2 [24],"11.1 upbm affinity estimate (log intensity, higher = more binding, comparable within an allelic series)"
same,binding signal,HOXA7 [25],"8.96 upbm affinity estimate (log intensity, higher = more binding, comparable within an allelic series)"
same,binding signal,HOXA4 [26],"11.6 upbm affinity estimate (log intensity, higher = more binding, comparable within an allelic series)"
same,binding signal,HOXA2 [27],"12.3 upbm affinity estimate (log intensity, higher = more binding, comparable within an allelic series)"
same,binding signal,VAX1 [28],"12.5 upbm affinity estimate (log intensity, higher = more binding, comparable within an allelic series)"
same,binding signal,HOXB6 [29],"12.4 upbm affinity estimate (log intensity, higher = more binding, comparable within an allelic series)"
ATTAGTGC,binding signal,HESX1 [30],"9.5 upbm affinity estimate (log intensity, higher = more binding, comparable within an allelic series)"
same,binding signal,HESX1 [31],"9.81 upbm affinity estimate (log intensity, higher = more binding, comparable within an allelic series)"
same,binding signal,HESX1 [32],"8.71 upbm affinity estimate (log intensity, higher = more binding, comparable within an allelic series)"
same,binding signal,HESX1 [33],"6.94 upbm affinity estimate (log intensity, higher = more binding, comparable within an allelic series)"

# — PMC11006913
